In PubChem BioAssay AID1159580 (chemical genetic matrix, 2015):
Several values for one entry are separate records, joined by “and”; a condition that tells them apart may be missing. Identical values can stand only once. The campaign covered roughly 5,500 compounds. About 2,000 (36%) were called active. Roughly 18% stayed inconclusive and do not appear here. Rule as the data show it: active = normalized growth mostly below about 0.91 (no sharp cut-off); inconclusive = no clear call, values can overlap the other calls; inactive = mostly above about 0.92. Some of the results follow.

Assay: chemical genetic growth profiling, strain panel (AID 1159580);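 also: tested at 20 µM; growth read once vehicle control cultures reached saturation at 30 °C; 1 = growth at the plate median or of vehicle wells; lower values mean less growth of the strain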
Conditions: S. cerevisiae deletion strains, growth OD
[1] = locus YMR307W, strain GAS1, active compounds read low
[2] = locus YPL241C, strain CIN2, active compounds read low

Measured: normalized growth

c1ccc(CN(CC2=NCCN2)c2ccccc2)cc1
inactive: locus YAL013W, strain DEP1, active compounds read low 1.01 | locus YAL021C, strain ccr4, active compounds read low 0.973 | locus YAL026C, strain drs2, active compounds read low 0.999 | locus YAL030W, strain snc1, active compounds read low 1.01 | locus YBL061C, strain skt5, active compounds read low 1.03 | locus YBR009C, strain hhf1, active compounds read low 0.998 | locus YBR021W, strain FUR4, active compounds read low 1.02 | locus YBR023C, strain chs3, active compounds read low 1.02 | locus YBR171W, strain sec66, active compounds read low 1.02 | locus YBR229C, strain ROT2, active compounds read low 1 | locus YBR231C, strain swc5, active compounds read low 0.999 | locus YBR279W, strain paf1, active compounds read low 1.02 | locus YCL011C, strain gbp2, active compounds read low 0.989 | locus YCL016C, strain dcc1, active compounds read low 0.976 | locus YCL029C, strain bik1, active compounds read low 1.01 | locus YCL069W, strain vba3, active compounds read low 1.02 | locus YCR088W, strain abp1, active compounds read low 1.01 | locus YDL005C, strain med2, active compounds read low 1.01 | locus YDL035C, strain GPR1, active compounds read low 1.02 | locus YDL040C, strain nat1, active compounds read low 1.02 | locus YDL074C, strain BRE1, active compounds read low 1.01 | locus YDL101C, strain DUN1, active compounds read low 1.01 | locus YDL134C, strain PPH21, active compounds read low 1.01 | locus YDL185W, strain tfp1, active compounds read low 1 | locus YDL192W, strain arf1, active compounds read low 1 | locus YDR001C, strain nth1, active compounds read low 1.01 | locus YDR069C, strain doa4, active compounds read low 1.02 | locus YDR101C, strain arx1, active compounds read low 0.994 | locus YDR137W, strain rgp1, active compounds read low 0.967 | locus YDR159W, strain sac3, active compounds read low 1 | locus YDR162C, strain NBP2, active compounds read low 1.03 | locus YDR195W, strain ref2 1.02 | locus YDR297W, strain sur2, active compounds read low 1.01 | locus YDR318W, strain mcm21, active compounds read low 0.992 | locus YDR334W, strain swr1, active compounds read low 1.02 | locus YDR335W, strain msn5, active compounds read low 1 | locus YDR388W, active compounds read low 1.01 | locus YDR392W, strain spt3, active compounds read low 0.961 | locus YDR502C, strain sam2, active compounds read low 1 | locus YEL003W, strain gim4, active compounds read low 1.03 | locus YEL037C, strain rad23, active compounds read low 1.01 | locus YEL061C, strain CIN8 (second series), active compounds read low 1.01 | locus YEL061C, strain CIN8, active compounds read low 1.01 | locus YER015W, strain faa2, active compounds read low 0.999 | locus YER016W, strain bim1, active compounds read low 1.01 | locus YER110C, active compounds read low 0.992 | locus YER111C, strain swi4, active compounds read low 1.03 | locus YER155C, strain BEM2 (second series), active compounds read low 1.04 | locus YER155C, strain BEM2, active compounds read low 0.997 | locus YER167W, strain BCK2, active compounds read low 1.01 | locus YFR010W, strain ubp6, active compounds read low 1.02 | locus YGL078C, strain dbp3, active compounds read low 0.997 | locus YGL086W, strain mad1, active compounds read low 0.997 | locus YGL167C, strain pmr1, active compounds read low 1.03 | locus YGL173C, strain kem1, active compounds read low 1.03 | locus YGL227W, strain vid30, active compounds read low 1.01 | locus YGL240W, strain doc1, active compounds read low 1.04 | locus YGL248W, strain PDE1, active compounds read low 1 | locus YGL253W, strain hxk2, active compounds read low 1 | locus YGR135W, strain pre9, active compounds read low 1 | locus YGR252W, strain gcn5, active compounds read low 0.997 | locus YHR013C, strain ard1, active compounds read low 0.972 | locus YHR027C, strain rpn1, active compounds read low 1.02 | locus YHR030C, strain SLT2, active compounds read low 1.01 and 1.02 | locus YHR079C, strain IRE1 (second series), active compounds read low 0.995 | locus YHR079C, strain IRE1, active compounds read low 1.03 | locus YHR094C, strain hxt1, active compounds read low 1 | locus YHR129C, strain ARP1, active compounds read low 1.01 | locus YHR142W, strain chs7, active compounds read low 1 | locus YHR200W, strain rpn10, active compounds read low 1.01 | locus YIL066C, strain RNR3, active compounds read low 1.03 | locus YIL073C, strain SPO22, active compounds read low 1 | locus YIL125W, strain kgd1, active compounds read low 1 | locus YIR030C, strain dcg1, active compounds read low 0.991 | locus YJL092W, strain hpr5, active compounds read low 1.03 | locus YJL095W, strain BCK1 (second series), active compounds read low 1.01 | locus YJL095W, strain BCK1, active compounds read low 1.02 and 1.04 | locus YJL115W, strain asf1, active compounds read low 0.999 | locus YJL129C, strain trk1, active compounds read low 1.03 | locus YJL134W, strain LCB3, active compounds read low 1.01 | locus YJL154C, strain vps35, active compounds read low 1.01 | locus YJL164C, strain tpk1, active compounds read low 0.974 | locus YJL166W, strain qcr8, active compounds read low 1.03 | locus YJL168C, strain set2, active compounds read low 0.993 | locus YJL187C, strain SWE1 (second series), active compounds read low 1.01 | locus YJR043C, strain POL32, active compounds read low 1.01 | locus YJR066W, strain TOR1, active compounds read low 0.983 | locus YKL009W, strain mrt4, active compounds read low 0.994 | locus YKL068W, active compounds read low 1 | locus YKL085W, strain MDH1 (second series), active compounds read low 1.01 | locus YKL085W, strain MDH1, active compounds read low 1.01 | locus YKL160W, strain elf1, active compounds read low 1.02 | locus YKR001C, strain vps1, active compounds read low 0.997 | locus YKR026C, strain gcn3, active compounds read low 0.97 | locus YKR091W, strain srl3, active compounds read low 0.999 | locus YLL001W, strain dnm1, active compounds read low 1.03 | locus YLL026W, active compounds read low 1.02 | locus YLL041C, strain sdh2, active compounds read low 1.01 | locus YLR027C, strain aat2, active compounds read low 0.993 | locus YLR039C, strain RIC1, active compounds read low 0.993 | locus YLR058C, strain SHM2, active compounds read low 1.01 | locus YLR102C, strain apc9, active compounds read low 0.998 | locus YLR113W, strain HOG1, active compounds read low 1.04 | locus YLR221C, strain rsa3, active compounds read low 1.01 | locus YLR258W, strain gsy2, active compounds read low 0.992 | locus YLR262C, strain YPT6 (second series), active compounds read low 1.01 | locus YLR262C, strain YPT6, active compounds read low 1.04 | locus YLR268W, strain sec22, active compounds read low 0.999 | locus YLR320W, strain mms22, active compounds read low 0.982 | locus YLR330W, strain CHS5, active compounds read low 1.01 | locus YLR342W, strain FKS1 (second series), active compounds read low 1.03 | locus YLR342W, strain FKS1, active compounds read low 1.02 | locus YLR357W, strain rsc2, active compounds read low 1.03 | locus YLR370C, strain arc18, active compounds read low 1 | locus YLR371W, strain rom2, active compounds read low 1.01 | locus YLR384C, strain iki3, active compounds read low 1.02 | locus YLR418C, strain cdc73, active compounds read low 1.02 | locus YML016C, strain PPZ1, active compounds read low 1 | locus YML032C, strain rad52, active compounds read low 0.993 | locus YML120C, strain ndi1, active compounds read low 1.03 | locus YML124C, strain tub3, active compounds read low 0.992 | locus YMR058W, strain fet3, active compounds read low 1.01 | locus YMR078C, strain ctf18, active compounds read low 1 | locus YMR125W, strain sto1, active compounds read low 1.01 | locus YMR129W, active compounds read low 1.02 | locus YMR205C, strain PFK2, active compounds read low 1.02 | locus YMR223W, strain ubp8, active compounds read low 1 | locus YMR231W, strain pep5, active compounds read low 1 | [1] 1.08 | locus YNL067W, strain RPL9B, active compounds read low 1.02 | locus YNL071W, strain lat1, active compounds read low 0.999 | locus YNL183C, strain NPR1, active compounds read low 0.975 | locus YNL209W, strain ssb2, active compounds read low 0.996 | locus YNL233W, strain BNI4, active compounds read low 1 | locus YNL248C, strain rpa49, active compounds read low 0.987 | locus YNL250W, strain rad50, active compounds read low 0.992 | locus YNL271C, strain bni1, active compounds read low 0.995 | locus YNL298W, strain CLA4, active compounds read low 1.01 | locus YNL307C, strain MCK1, active compounds read low 1 | locus YNL322C, strain KRE1 (second series), active compounds read low 1.01 | locus YNR049C, strain mso1, active compounds read low 1.01 | locus YNR052C, strain pop2, active compounds read low 0.996 | locus YOL012C, strain htz1 0.89 | locus YOL147C, strain pex11, active compounds read low 1 | locus YOR001W, strain rrp6, active compounds read low 1.02 | locus YOR061W, strain CKA2, active compounds read low 1.01 | locus YOR069W, strain VPS5, active compounds read low 1 | locus YOR070C, strain gyp1, active compounds read low 1 | locus YOR080W, strain dia2, active compounds read low 1.01 | locus YOR083W, strain WHI5, active compounds read low 1.02 | locus YOR106W, strain vam3, active compounds read low 1.03 | locus YOR136W, strain idh2, active compounds read low 1 | locus YOR144C, strain elg1, active compounds read low 0.998 | locus YOR184W, strain ser1, active compounds read low 1.01 | locus YOR231W, strain MKK1, active compounds read low 1.06 | locus YOR265W, strain rbl2, active compounds read low 1.01 | locus YOR270C, strain vph1, active compounds read low 0.988 | locus YOR290C, strain snf2, active compounds read low 0.969 | locus YOR316C, strain cot1, active compounds read low 1 | locus YPL051W, strain arl3, active compounds read low 1.03 | locus YPL078C, strain atp4, active compounds read low 1.04 | locus YPL106C, strain sse1, active compounds read low 0.998 | locus YPL240C, strain hsp82, active compounds read low 0.97 | [2] 1.01 | locus YPL256C, strain CLN2, active compounds read low 1.06 | locus YPR119W, strain clb2, active compounds read low 0.991 | locus YPR141C, strain kar3, active compounds read low 1 | locus YPR163C, strain tif3, active compounds read low 1.01 | locus YPR167C, strain met16, active compounds read low 0.996 | strain wtn01, active compounds read low 0.99

c1ccc2cc(CC3=NCCN3)ccc2c1
inactive: locus YAL040C, strain CLN3, active compounds read low 1.01 | locus YCL061C, strain MRC1 (second series), active compounds read low 1 | locus YDR363W, strain ESC2, active compounds read low 1.02 | locus YER002W, strain NOP16, active compounds read low 0.998 | locus YGR078C, strain PAC10, active compounds read low 1.01 | [1] 1 | locus YNL128W, strain TEP1, active compounds read low 1 | locus YNL153C, strain GIM3, active compounds read low 0.982 | locus YNL175C, strain NOP13, active compounds read low 1.01 | locus YNL197C, strain WHI3, active compounds read low 1.02 | locus YNL224C, strain SQS1, active compounds read low 1.01 | locus YOR083W, strain WHI5 (second series), active compounds read low 1 | locus YPL055C, strain LGE1, active compounds read low 1.01 | [2] 0.996
